Measured values: PubChem BioAssay AID1159580 (chemical genetic matrix, 2015)
In all, about 5,500 compounds went through this assay and about 2,000 (36%) were called active. Not shown: some 18% with an inconclusive outcome. Cut-off read from the data, not from the text of the source: active = normalized growth mostly below about 0.91 (no sharp cut-off); inconclusive = no clear call, values can overlap the other calls; inactive = mostly above about 0.92. This is one part of the list.

Assay: chemical genetic growth profiling, strain panel (AID 1159580);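 note: tested at 20 µM; growth read once vehicle control cultures reached saturation at 30 °C; 1 = growth at the plate median or of vehicle wells; lower values mean less growth of the strain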
Conditions: growth OD

Measured: normalized growth

C#C[C@]1(OC(C)=O)CCC2C3CCC4=CC(=O)CC[C@@H]4C3CC[C@@]21C (stereo partly drawn)
active: S. cerevisiae deletion strains, locus YLR418C, strain cdc73, active compounds read low 0.803 | S. cerevisiae deletion strains, locus YNL307C, strain MCK1, active compounds read low 0.889 | S. cerevisiae deletion strains, locus YOR184W, strain ser1, active compounds read low 0.829
inactive: S. cerevisiae deletion strains, locus YKL009W, strain mrt4, active compounds read low 0.968 | S. cerevisiae deletion strains, locus YKL068W, active compounds read low 0.973 | S. cerevisiae deletion strains, locus YKL085W, strain MDH1 (second series), active compounds read low 0.967 | S. cerevisiae deletion strains, locus YKL085W, strain MDH1, active compounds read low 0.967 | S. cerevisiae deletion strains, locus YKL160W, strain elf1, active compounds read low 0.964 | S. cerevisiae deletion strains, locus YKL190W, strain CNB1, active compounds read low 0.977 | S. cerevisiae deletion strains, locus YKR001C, strain vps1, active compounds read low 0.945 | S. cerevisiae deletion strains, locus YKR026C, strain gcn3, active compounds read low 0.984 | S. cerevisiae deletion strains, locus YKR091W, strain srl3, active compounds read low 0.992 | S. cerevisiae deletion strains, locus YLL001W, strain dnm1, active compounds read low 0.988 | S. cerevisiae deletion strains, locus YLL026W, active compounds read low 0.99 | S. cerevisiae deletion strains, locus YLL041C, strain sdh2, active compounds read low 0.976 | S. cerevisiae deletion strains, locus YLR027C, strain aat2, active compounds read low 0.988 | S. cerevisiae deletion strains, locus YLR039C, strain RIC1, active compounds read low 0.892 | S. cerevisiae deletion strains, locus YLR058C, strain SHM2, active compounds read low 0.965 | S. cerevisiae deletion strains, locus YLR102C, strain apc9, active compounds read low 0.975 | S. cerevisiae deletion strains, locus YLR113W, strain HOG1, active compounds read low 0.93 | S. cerevisiae deletion strains, locus YLR221C, strain rsa3, active compounds read low 1.02 | S. cerevisiae deletion strains, locus YLR258W, strain gsy2, active compounds read low 0.965 | S. cerevisiae deletion strains, locus YLR262C, strain YPT6 (second series), active compounds read low 0.991 | S. cerevisiae deletion strains, locus YLR262C, strain YPT6, active compounds read low 0.842 | S. cerevisiae deletion strains, locus YLR268W, strain sec22, active compounds read low 0.926 | S. cerevisiae deletion strains, locus YLR320W, strain mms22, active compounds read low 0.969 | S. cerevisiae deletion strains, locus YLR330W, strain CHS5, active compounds read low 0.978 | S. cerevisiae deletion strains, locus YLR342W, strain FKS1 (second series), active compounds read low 0.956 | S. cerevisiae deletion strains, locus YLR342W, strain FKS1, active compounds read low 0.961 | S. cerevisiae deletion strains, locus YLR357W, strain rsc2, active compounds read low 0.975 | S. cerevisiae deletion strains, locus YLR370C, strain arc18, active compounds read low 0.986 | S. cerevisiae deletion strains, locus YLR371W, strain rom2, active compounds read low 0.983 | S. cerevisiae deletion strains, locus YLR384C, strain iki3, active compounds read low 0.991 | S. cerevisiae deletion strains, locus YML016C, strain PPZ1, active compounds read low 0.963 | S. cerevisiae deletion strains, locus YML032C, strain rad52, active compounds read low 0.957 | S. cerevisiae deletion strains, locus YML120C, strain ndi1, active compounds read low 1.02 | S. cerevisiae deletion strains, locus YML124C, strain tub3, active compounds read low 0.962 | S. cerevisiae deletion strains, locus YMR058W, strain fet3, active compounds read low 1 | S. cerevisiae deletion strains, locus YMR078C, strain ctf18, active compounds read low 0.958 | S. cerevisiae deletion strains, locus YMR125W, strain sto1, active compounds read low 0.978 | S. cerevisiae deletion strains, locus YMR129W, active compounds read low 0.973 | S. cerevisiae deletion strains, locus YMR205C, strain PFK2, active compounds read low 0.984 | S. cerevisiae deletion strains, locus YMR223W, strain ubp8, active compounds read low 0.962 | S. cerevisiae deletion strains, locus YMR231W, strain pep5, active compounds read low 1 | S. cerevisiae deletion strains, locus YMR307W, strain GAS1, active compounds read low 1.08 | S. cerevisiae deletion strains, locus YNL067W, strain RPL9B, active compounds read low 0.984 | S. cerevisiae deletion strains, locus YNL071W, strain lat1, active compounds read low 0.986 | S. cerevisiae deletion strains, locus YNL128W, strain TEP1, active compounds read low 0.977 | S. cerevisiae deletion strains, locus YNL153C, strain GIM3, active compounds read low 0.974 | S. cerevisiae deletion strains, locus YNL183C, strain NPR1, active compounds read low 0.927 | S. cerevisiae deletion strains, locus YNL209W, strain ssb2, active compounds read low 0.983 | S. cerevisiae deletion strains, locus YNL233W, strain BNI4, active compounds read low 0.977 | S. cerevisiae deletion strains, locus YNL248C, strain rpa49, active compounds read low 0.963 | S. cerevisiae deletion strains, locus YNL250W, strain rad50, active compounds read low 0.971 | S. cerevisiae deletion strains, locus YNL271C, strain bni1, active compounds read low 0.961 | S. cerevisiae deletion strains, locus YNL298W, strain CLA4, active compounds read low 0.964 | S. cerevisiae deletion strains, locus YNL322C, strain KRE1 (second series), active compounds read low 0.949 | S. cerevisiae deletion strains, locus YNR049C, strain mso1, active compounds read low 0.994 | S. cerevisiae deletion strains, locus YNR052C, strain pop2, active compounds read low 0.932 | S. cerevisiae deletion strains, locus YOL006C, strain TOP1, active compounds read low 0.867 | S. cerevisiae deletion strains, locus YOL012C, strain htz1 1 | S. cerevisiae deletion strains, locus YOL147C, strain pex11, active compounds read low 0.967 | S. cerevisiae deletion strains, locus YOR001W, strain rrp6, active compounds read low 1.02 | S. cerevisiae deletion strains, locus YOR061W, strain CKA2, active compounds read low 0.942 | S. cerevisiae deletion strains, locus YOR069W, strain VPS5, active compounds read low 0.974 | S. cerevisiae deletion strains, locus YOR070C, strain gyp1, active compounds read low 0.994 | S. cerevisiae deletion strains, locus YOR080W, strain dia2, active compounds read low 0.978 | S. cerevisiae deletion strains, locus YOR083W, strain WHI5, active compounds read low 0.937 | S. cerevisiae deletion strains, locus YOR106W, strain vam3, active compounds read low 0.982 | S. cerevisiae deletion strains, locus YOR136W, strain idh2, active compounds read low 0.992 | S. cerevisiae deletion strains, locus YOR144C, strain elg1, active compounds read low 0.97 | S. cerevisiae deletion strains, locus YOR231W, strain MKK1, active compounds read low 0.956 | S. cerevisiae deletion strains, locus YOR265W, strain rbl2, active compounds read low 0.998 | S. cerevisiae deletion strains, locus YOR270C, strain vph1, active compounds read low 0.996 | S. cerevisiae deletion strains, locus YOR290C, strain snf2, active compounds read low 0.961 | S. cerevisiae deletion strains, locus YOR316C, strain cot1, active compounds read low 0.969 | S. cerevisiae deletion strains, locus YPL051W, strain arl3, active compounds read low 0.98 | S. cerevisiae deletion strains, locus YPL078C, strain atp4, active compounds read low 0.968 | S. cerevisiae deletion strains, locus YPL106C, strain sse1, active compounds read low 0.939 | S. cerevisiae deletion strains, locus YPL240C, strain hsp82, active compounds read low 0.989 | S. cerevisiae deletion strains, locus YPL241C, strain CIN2, active compounds read low 0.975 | S. cerevisiae deletion strains, locus YPL256C, strain CLN2, active compounds read low 0.88 | S. cerevisiae deletion strains, locus YPR119W, strain clb2, active compounds read low 0.972 | S. cerevisiae deletion strains, locus YPR141C, strain kar3, active compounds read low 0.946 | S. cerevisiae deletion strains, locus YPR163C, strain tif3, active compounds read low 0.966 | S. cerevisiae deletion strains, locus YPR167C, strain met16, active compounds read low 0.958 | S. cerevisiae deletion strains, strain wtn01, active compounds read low 0.936 | S. cerevisiae strains, strain wild type, active compounds read low 0.953
